Measured values from PubChem BioAssay (Tox21).
Where “and” joins values, the source holds several entries; their conditions need not be identical. Equal values may be shown once. Inconclusive results are not listed. Calls of active or inactive are those of the source. Unless noted, calls come from the whole dose curve; as a rule, active = well fitted curve in the direction sought with a large enough effect in the repeat runs; inconclusive = weak or mixed curves; inactive = no such curve, though single readings can be large; an effect the other way counts as inactive or inconclusive.

Legend:
[1] = qHTS assay to identify small molecule antagonists of the estrogen receptor alpha (ER-alpha) signaling pathway using the BG1 cell line in the presence of 0.1 nM 17-beta-estradiol - cell viability counter screen (AID 1259241); note: nearly all actives have a fitted effect of over 40% in size; note: potency is the fitted concentration of half-maximal effect
Procedure, shortened: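 VM7Luc4E2 cells (endogenous full-length ER-alpha, 4xERE-luciferase), cultured 5 days in charcoal-stripped serum, exposed to compounds with 0.1 nM 17beta-estradiol (final) for 22 hr at 37C. Viability read in same wells as live-cell protease fluorescence after 30 min.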

[2] = qHTS assay to identify small molecule antagonists of the androgen receptor (AR) signaling pathway using the MDA cell line in the presence of 0.5 nM R1881 - cell viability counter screen (AID 1259242); note: nearly all actives have a fitted effect of over 45% in size; note: potency is the fitted concentration of half-maximal effect
Procedure, shortened: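 Live-cell protease fluorescence, CellTiter-Fluor, 30 min at 37C. Cells: MDA-kb2, 3,000/well, preincubated 5 hr. Compounds plus 0.5 nM R1881 final, 16 hr, 37C, 0% CO2.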

[3] = target: Estrogen receptor (Homo sapiens) (UniProt P03372); assay: qHTS assay to identify small molecule antagonists of the estrogen receptor alpha (ER-alpha) signaling pathway using the BG1 cell line in the presence of 0.1 nM 17-beta-estradiol (AID 1259244); note: nearly all actives have a fitted effect of over 50% in size
Procedure, shortened: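 Luminescence after ONE-Glo (30 min, room temperature) measured ERE-luciferase activity in VM7Luc4E2 cells treated 22 h with compound and 0.1 nM final 17beta-estradiol as stimulator.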

[4] = qHTS assay to identify small molecule HDAC inhibitors (AID 1259364);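 note: wild-type HCT-116 cells with endogenous class I/II HDAC activity; top concentration of the series differs between compounds; nearly all actives have a fitted effect of over 45% in size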
Procedure, shortened: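 HCT-116 (wild type), 1,500 cells/well, overnight; compound 2 hr 37C 5% CO2; HDAC-Glo I/II reagent 30 min RT; luminescence readout.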

[5] = qHTS assay to identify small molecule HDAC inhibitors - cell viability counter screen (AID 1259365); note: nearly all actives have a fitted effect of over 50% in size; note: potency is the fitted concentration of half-maximal effect; for activity change, negative = cytotoxicity: series mostly up to about 92 µM
Procedure, shortened: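 Wild-type HCT-116 cells, 1,500/well, cultured overnight, then compound-treated 2 h at 37 C. Viability measured as ATP luminescence with CellTiter-Glo after 30 min at room temperature.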

[6] = qHTS assay to identify small molecule agonists of the sonic hedgehog signaling (Shh) pathway - cell viability counter screen (AID 1259366); note: nearly all actives have a fitted effect of over 50% in size; note: potency is the fitted concentration of half-maximal effect
Procedure, shortened: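 NIH/3T3-derived Gli1-Luc reporter cells, 2,000 per well, received compound after 4 h and were treated about 23 h at 37C. Viability measured in the same wells by CellTiter-Fluor fluorescence after 1 h.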

[7] = qHTS assay to identify small molecule antagonists of the sonic hedgehog signaling (Shh) pathway - cell viability counter screen (AID 1259367); note: nearly all actives have a fitted effect of over 55% in size; note: potency is the fitted concentration of half-maximal effect
Procedure, shortened: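 Conditioned medium drove Shh signaling in 3T3 Gli1-Luc cells exposed to compounds at 37C and 5% CO2. Viability was determined from CellTiter-Fluor fluorescence, with reagent incubated 1 hr after 23 hr of treatment.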

[8] = qHTS assay to identify small molecule agonists of the sonic hedgehog signaling (Shh) pathway (AID 1259368; calls by dose curve;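 note: NIH/3T3-derived 3T3Gli1-Luc cells carrying a stable Gli1-driven firefly luciferase reporter; series mostly up to about 92 µM; nearly all actives have a fitted effect of over 15% in size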)
Procedure, shortened: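 Read-out: firefly luciferase luminescence from a Gli1 response element reporter stably integrated in NIH/3T3-derived 3T3Gli1-Luc cells, measured 30 min at room temperature after reagent addition. Compound exposure lasted 24 hr at 37 C, 5% CO2.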

[9] = target: Androgen receptor (Homo sapiens) (UniProt P10275); assay: qHTS assay to identify small molecule antagonists of the androgen receptor (AR) signaling pathway using the MDA cell line in the presence of 0.5 nM R1881 (AID 1259243); note: nearly all actives have a fitted effect of over 50% in size; note: potency is the fitted concentration of half-maximal effect
Procedure, shortened: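 MDA-kb2, MMTV-luc (AR/GR elements); 3,000 cells/well; cpd + 0.5 nM R1881 final; 16 hr 37C, 0% CO2; ONE-Glo 30 min RT; luminescence.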

[10] = qHTS assay to identify small molecule phospholipidosis (PLD) inducers (AID 1259344; active = well fitted curve in the direction sought with a large enough effect; an effect the other way counts as inactive or inconclusive)
Procedure, shortened: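 After 4 h attachment on collagen I, HepG2 cells were dosed with compound alongside LipidTOX Red, kept 24 h at 37 C, fixed, and imaged for lamellar phospholipid pits.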
% is set by controls: 0 for no effect and ±100 for the full control effect.

Androgen receptor (Homo sapiens), sequence (P10275 whole entry, looked up): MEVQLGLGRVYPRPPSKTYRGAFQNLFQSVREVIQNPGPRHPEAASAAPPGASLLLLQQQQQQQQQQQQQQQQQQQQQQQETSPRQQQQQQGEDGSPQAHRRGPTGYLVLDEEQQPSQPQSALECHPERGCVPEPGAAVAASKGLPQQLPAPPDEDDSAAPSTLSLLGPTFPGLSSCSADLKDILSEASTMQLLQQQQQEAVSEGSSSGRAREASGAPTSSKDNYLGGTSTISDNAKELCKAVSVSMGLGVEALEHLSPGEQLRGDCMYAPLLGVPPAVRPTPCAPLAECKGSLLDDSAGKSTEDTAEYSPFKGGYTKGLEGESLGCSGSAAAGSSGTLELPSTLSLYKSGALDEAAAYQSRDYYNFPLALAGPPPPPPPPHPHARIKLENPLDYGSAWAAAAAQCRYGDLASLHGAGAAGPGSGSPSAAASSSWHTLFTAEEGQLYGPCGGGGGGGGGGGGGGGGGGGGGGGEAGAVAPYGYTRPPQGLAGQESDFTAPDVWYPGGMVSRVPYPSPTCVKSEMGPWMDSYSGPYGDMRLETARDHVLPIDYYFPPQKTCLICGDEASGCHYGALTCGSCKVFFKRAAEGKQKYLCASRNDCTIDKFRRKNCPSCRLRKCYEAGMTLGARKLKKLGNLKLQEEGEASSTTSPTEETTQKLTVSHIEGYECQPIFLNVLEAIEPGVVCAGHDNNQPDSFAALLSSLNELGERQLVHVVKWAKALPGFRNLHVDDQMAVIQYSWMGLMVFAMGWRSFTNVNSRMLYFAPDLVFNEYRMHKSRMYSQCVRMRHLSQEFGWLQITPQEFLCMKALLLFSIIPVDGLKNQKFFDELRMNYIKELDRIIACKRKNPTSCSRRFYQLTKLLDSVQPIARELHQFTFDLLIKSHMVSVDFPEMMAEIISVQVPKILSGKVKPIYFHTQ
Estrogen receptor (Homo sapiens), sequence (P03372 whole entry, looked up): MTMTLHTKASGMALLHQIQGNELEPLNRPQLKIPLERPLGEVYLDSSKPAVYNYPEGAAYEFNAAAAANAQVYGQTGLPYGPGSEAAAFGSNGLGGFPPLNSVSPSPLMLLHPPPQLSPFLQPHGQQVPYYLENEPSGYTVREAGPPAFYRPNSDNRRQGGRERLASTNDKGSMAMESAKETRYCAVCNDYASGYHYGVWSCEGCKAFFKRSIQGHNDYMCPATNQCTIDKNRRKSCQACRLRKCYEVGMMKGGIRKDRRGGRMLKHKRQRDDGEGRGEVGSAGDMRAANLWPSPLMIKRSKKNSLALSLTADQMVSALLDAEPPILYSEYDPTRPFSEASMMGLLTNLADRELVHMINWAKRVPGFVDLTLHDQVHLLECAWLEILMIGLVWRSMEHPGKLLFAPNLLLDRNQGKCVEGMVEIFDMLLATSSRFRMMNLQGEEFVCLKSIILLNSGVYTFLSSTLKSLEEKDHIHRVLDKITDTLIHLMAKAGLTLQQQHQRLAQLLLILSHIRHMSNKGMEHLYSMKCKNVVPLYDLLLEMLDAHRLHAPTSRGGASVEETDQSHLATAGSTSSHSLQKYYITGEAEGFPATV

ClC(Cl)C(Cl)(Cl)Cl
inactive: Potency [1] | Potency [2] | Potency [3] | Potency [4] | Potency [5] | Potency [6] | Potency [7] | Potency [8]

CCOP(=S)(OCC)Oc1cc(C)nc(N(CC)CC)n1
active: Potency [9] 34.4 µM
inactive: Potency [1] | Potency [2] | Potency [4] | Potency [5] | Potency [6] | Potency [7] | Potency [8]

CCC[CH2][Sn]([CH2]CCC)([CH2]CCC)[O][Sn]([CH2]CCC)([CH2]CCC)[CH2]CCC
inactive: activity change, negative = cytotoxicity [1] -23.5% [at 8.39 µM] | activity change, negative = inhibition [4] 2.24% [at 8.39 µM] | activity change [8] -10.2% [at 8.39 µM, stronger effect = higher value]
active: Potency [2] 0.533 µM | Potency [9] 0.189 µM | Potency [6] 212 nM | Potency [7] 377 nM

O=[N+]([O-])C(Br)Br
inactive: Potency [1] | Potency [2] | Potency [9] | Potency [4] | Potency [5] | Potency [6] | Potency [7] | Potency [8]

Cc1nn(-c2cc(NS(C)(=O)=O)c(Cl)cc2Cl)c(=O)n1C(F)F
inactive: Potency [1] | Potency [2] | Potency [9] | Potency [4] | Potency [6] | Potency [7] | Potency [8]

O=C(O)CCCCCCNC1c2ccccc2CCc2ccccc21
inactive: Potency [1] | Potency [2] | Potency [3] | outcome [10] | Potency [4] | Potency [5] | Potency [6] | Potency [7] | Potency [8]

CC(Cc1ccccc1)N(C)Cc1ccco1 (centres undefined)
inactive: Potency [1] | Potency [2] | Potency [9] | Potency [3] | Potency [4] | Potency [5] | Potency [6] | Potency [7] | Potency [8]

Cc1ccccc1OP(=O)(Oc1ccccc1C)Oc1ccccc1C
active: Potency [9] 48.8 µM
inactive: Potency [1] | Potency [2] | Potency [3] | Potency [4] | Potency [5] | Potency [6] | Potency [8]

N#Cc1c2ccccc2cc2ccccc12
inactive: Potency [1] | Potency [2] | Potency [3] | Potency [4] | Potency [5] | Potency [8]
active: Potency [9] 10.8 µM

CCN(CC)CCc1c[nH]c2ccccc12
inactive: Potency [1] | Potency [2] | Potency [3] | outcome [10] | Potency [4] | Potency [5] | Potency [6] | Potency [7] | Potency [8]

O=C1C(Cl)=C(Cl)C(=O)C(Cl)=C1Cl
inactive: Potency [1] | Potency [3] | Potency [4] | Potency [5] | Potency [8]
active: Potency [2] 48.4 µM | Potency [9] 27.2 µM and 24.3 µM | Potency [6] 24.2 µM and 24.3 µM | Potency [7] 60.9 µM and 24.3 µM

CC(=O)[O][Pb]([c]1ccccc1)([c]1ccccc1)[c]1ccccc1
inactive: Potency [3] | Potency [8]
active: Potency [1] 21.7 µM | Potency [2] 6.11 µM | Potency [9] 0.969 µM | Potency [5] 61.1 µM | Potency [6] 486 nM | Potency [7] 770 nM

CC(C)=CC1C(C(=O)OC(C#N)c2cccc(Oc3ccccc3)c2)C1(C)C (centres undefined)
inactive: Potency [1] | Potency [2] | Potency [9] | Potency [4] | Potency [5] | Potency [7] | Potency [8]
